# KB-V1 MDR tox – KB-V1 MDR subline cytotoxicity | KB-V1 MDR cells viability, CellTiter-Glo, 72 h | Potency, µM (top dose mostly 46.1 µM), actives largely listed as cytotoxic | 3.4% of 400,000 active; further: potency means the concentration at half of the fitted maximal effect; on the % scale 0 is the no-effect control and ±100 the full control effect; nearly all actives have a fitted effect of over 60% in size
#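 In this primary screen, KB-V1 cells overexpressing P-gp are incubated with library compounds (lowest to highest concentration) for 72 h at 37 degrees C before a luminescent ATP viability read.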
# MCF10A rereplic – induces DNA re-replication in MCF 10a normal breast cells; MCF 10A DNA re-replication, Hoechst nuclear intensity, 48 h; Potency, µM (highest dose often 46.1 µM), for inactives: at the highest dose activity, positive = re-replication, hits mostly activators; 2.9% of 350,000 active; AID 624296; further: potency means the concentration at half of the fitted maximal effect; % of control where 0% means no effect; nearly all actives have a fitted effect of over 50% in size
# KB-3-1 tox – kills parental KB-3-1 adenocarcinoma cells; KB-3-1 viability, CellTiter-Glo ATP luminescence, 72 h; Potency, µM (highest dose often 46.1 µM), most hits filed as cytotoxic; 1.4% of 400,000 active; AID 1347075; further: potency means the concentration at half of the fitted maximal effect; on the % scale 0 is the no-effect control and ±100 the full control effect; nearly all actives have a fitted effect of over 60% in size
#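 Parental KB-3-1 adenocarcinoma cells in phenol-red-free DMEM with 10% FBS were pin-treated with compounds at several concentrations, incubated 72 h at 37 °C, and viability read by CellTiter-Glo luminescence; concentration-effect curves were fitted after normalization.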
# SW480 rerep – DNA re-replication induction in SW480 cells; SW480 DNA re-replication, Hoechst DNA content imaging, 48 h; Potency, µM (top dose mostly 46.1 µM), for the others: top-dose re-replication activation, actives largely listed as activators; 1.8% of 340,000 active; further: potency means the concentration at half of the fitted maximal effect; % of control where 0% means no effect; nearly all actives have a fitted effect of over 55% in size
#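 DNA re-replication was detected as more nuclei of elevated Hoechst intensity after 48 hr exposure to compound (23 nL pinned per well of 250 cells).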
# IL1B secr inh – inflammasome signaling inhibition, IL-1 beta readout; THP-1 LPS/ATP IL-1B secretion, AlphaLISA, 16 h; stronger effect = lower value; activity change, % at 57.5 µM; 4.7% of 360,000 active; AID 743279; in the data active means activity change below about -50%; inconclusive means mostly about -30% to -49%; further: on the % scale 0 is the no-effect control and ±100 the full control effect
#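 Secreted IL-1B measured by AlphaLISA bead assay after 16 h compound exposure of THP-1 cells; compounds (final up to 57.5 uM) added 1 h before LPS (250 ng/mL) and ATP (1.25 mM) stimulation; lower signal means less secretion.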
# Active calls of the source: *; i = inactive; ? = inconclusive; nt = not tested or not shown; [ ] = dose if it differs, or a comment. Rows were chosen to be rich in hits. Some 9.9% of all compounds tested hit in one or more screens of this group. Unless noted, the call rests on the fitted dose curve; in most records, active means well fitted curve in the direction sought with a large enough effect; inconclusive means small, poorly fitted or top-dose-only effect, or another doubt; inactive means no such curve, though single readings can be large; an effect the other way counts as inactive or inconclusive.
SMILES,KB-V1 MDR tox,MCF10A rereplic,KB-3-1 tox,SW480 rerep,IL1B secr inh
CC1CC(NC(=O)c2c(O)nc3sccn3c2=O)CC(C)(C)C1 (stereo not given),18µM*,-3%,i,?,56
CC1(C)CSC(=NCc2ccccc2)N1C(=O)c1cccc([N+](=O)[O-])c1,?,13%,i,0%,-4
CCOc1ccc(C(c2c(NC(=O)c3ccccc3)sc(C)c2C)N2CCN(C)CC2)cc1 (stereo not given),i,?,i,1%,-62*
CN(C(=O)COC(=O)c1ccc2c(c1)OCCO2)C1CCCCC1,i,0%,i,-2%,18
O=C(CN1CCN(c2cccc(C(F)(F)F)c2)CC1)N(C1CCCC1)C1CCS(=O)(=O)C1 (stereo not given),21µM*,6%,i,-4%,8
N=C1C(c2nc3ccccc3s2)=C(O)CN1c1ccccc1,i,-12%,i,14%,-2
Cc1cccc(C(=O)Nc2ccc(C(=O)c3ccccc3)cc2)c1,i,?,i,?,-80*
O=S(=O)(c1ccc(SCc2ccc(Cl)cc2)nc1)N1CCCC1,i,8%,i,-12%,-3
CCCCn1c(N)c(N(CCC(C)C)C(=O)COC(=O)Cc2ccc(Cl)cc2)c(=O)[nH]c1=O,i,12%,i,8%,?
CCOC(=O)c1c(CN(C)C)n(-c2ccc(C)cc2)c2cc(Br)c(O)cc12,?,?,i,27%,-63*
Cc1onc(-c2ccccc2)c1-c1ccnc(N)n1,i,3%,i,-14%,-18
Cc1onc(-c2ccccc2)c1C(=O)N/N=C/c1cc(Br)c(Br)o1,i,?,?,10%,-93*
COc1ccccc1-c1cc(C(F)(F)F)nc(S(=O)(=O)CCCC(=O)Nc2cccnc2Cl)n1,i,?,i,?,-110*
O=C(Nc1ccc(Oc2c(F)c(F)c(F)c(F)c2F)cc1)OC1CCN2Cc3ccccc3N=C12 (stereo not given),?,13µM*,8.2µM*,13µM*,-95*
CC(C)C(=O)Nc1nnc(CSCc2ccccc2F)s1,18µM*,2%,i,-3%,6
CCN(c1ccccc1)S(=O)(=O)c1cc(C(=O)Nc2ccc(F)c(F)c2)ccc1F,i,13µM*,i,?,-89*
O=C(CCl)N1CCN2C(=O)c3ccccc3C12c1ccc(Cl)cc1 (stereo not given),?,23µM*,?,?,-95*
CC(=O)/C(N)=N/Nc1cccc(Cl)c1,i,?,i,?,1
N#C/C(=C\c1ccc(N2CCOCC2)c([N+](=O)[O-])c1)c1nc2ccccc2[nH]1,10µM*,10%,?,-42%,-104*
COc1ccccc1C(=O)Nc1ccc(CN2CCCCC2)cc1,i,28%,i,-7%[9.22 µM],-4
N#CC1=C(C2CC2)CC(c2ccccc2)C(C#N)=C1N (stereo not given),23µM*,2%,i,3%,11
Cc1ccc(NC(=O)Cc2ccccc2Cl)cc1S(=O)(=O)N(C)C,23µM*,?,?,15%,-5
CCN(CCCNC(=O)C1CCN(S(=O)(=O)CC)CC1)c1cccc(C)c1,i,-5%,i,-4%,0
CC(C)c1ccc(NC2CCCN(C(=O)C3=NN(C)C(=O)CC3)C2)cc1 (stereo not given),i,2%,i,-3%,38
O=S(=O)(NC1CC1)c1ccc(S(=O)(=O)N2CCCC(c3nc(-c4cccnc4)no3)C2)cc1 (stereo not given),8.2µM*,19%,i,5%,-1
SMILES,KB-V1 MDR tox,MCF10A rereplic,KB-3-1 tox,SW480 rerep,IL1B secr inh
COc1ccccc1-c1ccc2c(c1)C(C)(Cc1ccc(F)c(Cl)c1)C(=O)N2 (stereo not given),?,nt,?,nt,-23
COc1ccc(/C(N)=N/OC(=O)N2CCOCC2)cc1,i,21µM*,i,?,0
COc1cc(/C=C/C(=O)OCC(=O)N2CCC(C)CC2)ccc1OCC#N,i,10%,i,60%,-28
CN(C)c1ccc(/C=N/NC(=O)c2ccc3c(c2)OCO3)cc1,i,0%,i,12%,-28
Cc1ccc(C2=CC(c3ccccc3)n3ncnc3N2)c(C)c1 (stereo not given),i,9%,i,-11%,22
O=C(c1ccccc1F)N1CCN(Cc2nc3sc4c(c3c(=O)[nH]2)CCCC4)CC1,?,10%,i,4%,-7
COCCNC(=O)Cc1c(C)c2c(cc(C)c3c(C(C)(C)C)coc32)oc1=O,?,5.8µM*,?,16µM*,-24
COc1ccc(-c2cc3nc(NCCNC(C)=O)n(C)c(=O)c3s2)c(C)c1,i,nt,i,nt,29
CCC(=O)N1CCc2cc(Br)cc(S(=O)(=O)N3CCC(C(=O)Nc4ccccc4F)CC3)c21,i,nt,i,nt,nt
O=C(NC1CCCCC1)C(c1ccncc1)N(Cc1ccc(F)cc1)C(=O)c1ccccn1 (stereo not given),?,14%,i,-3%,-3
CC(C)N(Cc1nc(COc2ccccc2)no1)Cc1nccn1C,i,6%,i,5%,-1
COC(=O)c1cc(-c2c(-c3cc(OC)c(OC)c(OC)c3)noc2C)cc([N+](=O)[O-])c1,i,?,?,27%,15
O=C(/C=C/c1cccs1)N1CCN(Cc2ccc3c(c2)OCO3)CC1,18µM*,11%,i,-1%,0
CCCCN(CC)CCCNC(=O)c1cc2c(=O)n(CC)c3ccccc3c2s1,i,?,?,?,-77*
Cc1cc(C(=O)CN2CCN(CC(=O)Nc3cccc(F)c3)CC2)c(C)n1C1CC1,10µM*,-6%,i,-2%,-5
N/C(Cc1ccc([N+](=O)[O-])cc1)=N\OC(=O)Cc1ccccc1,i,-6%,i,1%,16
O=C(Nc1cccc(C(=O)O)c1)/C(=C\c1ccc2c(c1)OCO2)NC(=O)c1ccco1,i,0.58µM*,i,-18%,2
CN1CCN(C(c2cccc(C(F)(F)F)c2)c2nnnn2Cc2ccccc2)CC1 (stereo not given),i,-5%,i,18%,-54*
CC1CCN(CCCNC(=O)C2CC(=O)N(CCc3ccccc3)C2)CC1 (stereo not given),i,1%,i,-21%,16
CCC(=O)N(CCC(c1ccccc1)c1ccco1)Cc1cccs1 (stereo not given),?,11µM*,i,11%,-7
CCC(=O)NCCC(c1ccco1)c1ccccc1OC (stereo not given),i,2%,i,-4%,5
COc1ccccc1OCC(=O)NCCCN1CCOCC1,i,2%,i,-23%,0
O=C(CCn1cccn1)N1CCCC(N2CCN(c3cccc(Cl)c3)CC2)C1 (stereo not given),i,0%,i,-1%,34
O=C(COc1ccccc1Cl)Nc1ccc2c(c1)C(=O)NC2=O,i,5%,i,30%,-27
